B2AR arrestin = beta2AR (human) beta-arrestin recruitment activity | Potency, µM (doses to about 46.1 µM), usual class: activators | 330,000 compounds, 0.02% hits | beta-arrestin recruitment to beta2AR, cell-based reporter; also: nearly all actives have a fitted effect of over 65% in size
PI4K2A inh = PI4K2A (human) kinase inhibition; purified PI4K2A, ADP-Glo luminescence, 1 h; stronger effect = lower value; Q9BTU6; activity change, negative = inhibition, % at 76.9 µM; 420,000 compounds, 0.13% hits; AID 1346378; in the data active = activity change below about -50%; inconclusive = mostly about -30% to -49%
Target sequence (Q9BTU6 whole entry, looked up): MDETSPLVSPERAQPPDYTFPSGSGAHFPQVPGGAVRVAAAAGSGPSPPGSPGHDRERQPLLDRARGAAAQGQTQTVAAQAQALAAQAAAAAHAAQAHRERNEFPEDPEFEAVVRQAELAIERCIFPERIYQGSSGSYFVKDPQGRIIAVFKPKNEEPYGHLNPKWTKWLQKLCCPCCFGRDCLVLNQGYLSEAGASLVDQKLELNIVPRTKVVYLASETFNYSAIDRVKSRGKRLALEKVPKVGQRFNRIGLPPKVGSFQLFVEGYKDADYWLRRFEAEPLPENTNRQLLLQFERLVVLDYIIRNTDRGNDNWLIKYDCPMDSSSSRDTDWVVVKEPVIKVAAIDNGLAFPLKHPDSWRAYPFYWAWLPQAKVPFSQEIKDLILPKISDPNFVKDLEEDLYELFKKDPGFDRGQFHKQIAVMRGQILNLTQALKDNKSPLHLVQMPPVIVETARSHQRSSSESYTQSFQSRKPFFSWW
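Compounds are screened against recombinant PI4K2A using PI as substrate and ATP, the latter dispensed at 300 microM. Reactions run one hour at ambient temperature before ADP-Glo detection; full inhibition defined by wells lacking enzyme.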
p53 reactivation = re-activators of mutant p53; H1299 p53-A138V BP100-luciferase reporter, luminescence, 24 h; 320,000 compounds, 0.063% hits; Potency, µM (doses to about 92.2 µM), hits mostly activators; also: nearly all actives have a fitted effect of over 45% in size
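H1299 (p53-null), stable ts p53-A138V + BP100-Luc; 1000 cells/well, Opti-MEM/10% FBS; cpd 4 pt, 1:5; 24 h, 37 deg C, 5% CO2; detection reagent 10 min RT; luminescence.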
Epigenetic reg = epigenetic control regulation, reporter derepression. murine LDR cells, GFP reporter derepression, 30 h. Potency, µM (series often up to 53.9 µM), hits mostly activators. 280,000 compounds, 0.2% hits; also: nearly all actives have a fitted effect of over 60% in size
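Murine LDR cells bearing a silenced CMV-driven GFP reporter were exposed to compound for 30 h at 37 C. After PBS washes, GFP-positive cells (20-120 um objects) counted by laser-scanning microplate cytometry.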
Pin1 inh = blocks the human prolyl isomerase Pin1; Pin1 FP peptide displacement, HiFluor488, 10 min; Potency, µM (top dose mostly 115 µM), usual class: inhibitors; Q13526; AID 504891; 390,000 compounds, 0.009% hits; active = well fitted inhibition curve with a large enough effect in the polarisation, with a control signal flat, not every such curve was filed as active; inconclusive = small, poorly fitted or top-dose-only effect, or effect the other way, or a change in a side signal; inactive = no such curve, though single readings can be large or run the other way; the % refers to the polarisation
Target sequence (Q13526 whole entry, looked up): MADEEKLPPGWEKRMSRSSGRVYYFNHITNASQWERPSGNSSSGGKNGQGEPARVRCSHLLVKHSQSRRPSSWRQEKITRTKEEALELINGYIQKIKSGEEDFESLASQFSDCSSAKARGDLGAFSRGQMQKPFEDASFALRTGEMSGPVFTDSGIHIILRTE
Giardia killer = Giardia lamblia killing | Giardia lamblia trophozoite viability | activity change, % at 7.66 µM, hits read low | 340,000 compounds, 0.15% hits | AID 540267; in the data active = activity change below about -80%; inconclusive = between about -30% and that limit;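 also: parasites exposed to compound for two days anaerobically before the ATP read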
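Trophozoite viability was measured as ATP-dependent luminescence, read 15-30 min after reagent addition. Before that, parasites at 100 cells/well were exposed to compounds for 48 h, anaerobically, at 37 deg C.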
Hits are given with their value; - = inactive; ? = inconclusive; . = not tested or not shown. This is a sample that favours compounds with a hit; in the whole collection about 0.44% have one here. Unless noted, calls follow the shape of the dose curve; as a rule, active = well fitted curve in the direction sought with a large enough effect; inconclusive = small, poorly fitted or top-dose-only effect, or another doubt; inactive = no such curve, though single readings can be large; an effect the other way counts as inactive or inconclusive.

SMILES	B2AR arrestin	PI4K2A inh	p53 reactivation	Epigenetic reg	Pin1 inh	Giardia killer
Cn1cc(C(=O)c2ccccc2)cc1-c1nc2ccccc2n1C	-	-	-	-	-	-
Cc1cccc(CSc2cn(CC(=O)N3CCOCC3)c3ccccc23)c1	-	-	?	-	-	-
Oc1ccc(CNc2ccc(F)cc2F)c2cccnc12	.	.	.	.	-	.
O=C(Cc1ccc([N+](=O)[O-])cc1)Nc1ccc(Cl)cc1	-	-	-	-	-	-
Cc1csc(NC(=O)CSc2nc3[nH]c(=O)cc(O)c3s2)n1	.	-	.	.	-	-87
CCCc1cc(SCC(=O)Nc2c(C)n(C)n(-c3ccccc3)c2=O)n2c(nc3ccccc32)c1C#N	3.55µM	-	-	-	-	-
COc1cc(C(=O)Nc2ccccc2-c2nc(-c3ccccc3)no2)cc(OC)c1OC	.	-	.	0.63µM	?	-
CCc1ccc(S(=O)(=O)/N=C2\C=C(NS(=O)(=O)c3ccccc3)C(=O)c3ccccc32)cc1	-	-50.1	?	.	?	-
O=C(Nc1nc(Nc2cc(F)cc(F)c2)nc(NC2CCCC2)n1)OCc1ccccc1	.	.	.	.	-	.
O=C(COc1ccc(Cl)cc1)Nc1ncc([N+](=O)[O-])s1	-	-	-	-	-	-86
O=C(Cc1ccccc1)Nc1sc2c(c1C(=O)Nc1ccc(Cl)cc1)CCOC2	.	.	.	.	-	.
Oc1ccc(/C=N/Nc2nccnc2Cl)c(O)c1	-	-67.0	?	-	-	-
COc1ccc(N=Cc2c(O)n(-c3cccc(C)n3)c(=O)c3ccccc23)c(OC)c1	-	-	-	13µM	?	-
O=C(Cc1ccc(Cl)cc1)Nc1ncc([N+](=O)[O-])s1	-	-	?	-	-	-91
N#Cc1nc(NCC(F)F)c2ncn(-c3cccc(Cl)c3)c2n1	.	.	.	.	-	.
COC(=O)c1ccc(Cn2cc(C(F)(F)F)cc([N+](=O)[O-])c2=O)cc1	-	-	-	-	-	-94.6
COc1ccc(S(=O)(=O)N2c3ccc(Cl)cc3[C@@](O)(c3ccccc3Cl)[C@H]2C(=O)N2CCC[C@@H]2C(N)=O)cc1OC	.	-	.	.	.	.
Oc1ccc(CN2CCN(c3ccccc3)CC2)c2cccnc12	-	-	-	3.55µM	-	-
Cc1nc(-c2ccc(NC(=O)c3ccco3)cc2)cs1	-	?	-	.	-	-98.1
Oc1ccccc1/C=N/Nc1nccnc1Cl	-	-	?	-	-	-
COc1ccccc1C(=O)Nc1nc2ccccc2s1	-	-71.5	-	.	-	?
COc1ccccc1C(=O)Nc1nc2ccc(S(C)(=O)=O)cc2s1	-	-	-	-	-	-
CC(=O)N(c1onc(C)c1C)S(=O)(=O)c1ccc(N)cc1	.	-	.	.	.	.
Cc1oc(-c2nc3ccccc3n2C)cc1C(=O)c1ccccc1	-	-	10µM	-	-	?
COCCn1c(SCC(=O)Nc2cccc(C)c2C)nc2c(oc3ccccc32)c1=O	.	-66.3	.	-	-	.
SMILES	B2AR arrestin	PI4K2A inh	p53 reactivation	Epigenetic reg	Pin1 inh	Giardia killer
Cc1ccc(-c2csc(NC(=O)c3ccc([N+](=O)[O-])o3)n2)cc1	-	-	?	.	-	-95.3
Fc1ccccc1Nc1nc2ccccc2n2nnnc12	-	-	?	?	?	-
Cc1cc2c(s1)c1cnn(Cc3cc(OC(F)(F)F)ccc3F)c(=O)c1n2C	.	.	.	.	-	.
Cc1cccc2cc(/C=C3\N=C(c4ccccc4)OC3=O)c(N3CCOCC3)nc12	-	-	-	-	75.7µM	-
OC[C@H]1O[C@@H](n2cnc3c(=S)nc[nH]c32)[C@H](O)[C@@H]1O	.	-	.	.	.	.
COc1ccc2nc(SCc3ncc(C)c(OC)c3C)[nH]c2c1	.	-	.	.	.	.
COc1cc(-c2ccc3ncnc(NCC4CCCO4)c3c2)cc(OC)c1OC (stereo not drawn)	.	.	.	.	-	.
Oc1ccc(CN2CCCCC2)c2cccnc12	-	-	-	?	-	-
Cc1ccc(NS(=O)(=O)c2ccc3[nH]c(=O)[nH]c3c2)cc1C	.	.	.	.	-	.
Cc1ccc(CNC(=O)CSc2ccsc2[N+](=O)[O-])cc1	-	-	?	-	-	-88.0
O=C(NCc1ccco1)c1cccn2c(=O)c3cc4ccccc4cc3nc12	-	.	-	15.8µM	.	.
N#Cc1cccc(NS(=O)(=O)c2ccc3c(c2)CCC(=O)N3)c1	.	.	.	.	-	.
C[n+]1c2cc(N)ccc2cc2ccc(N)cc21 (tested in a mixture with another compound)	.	-	.	.	.	.
COc1cccc(/C=N/Nc2nc3ccccc3n3cnnc23)c1O	-	-	31.6µM	-	-	-
O=C(NCCc1nc2ccccc2n1CCO)C1CCCCC1	.	.	.	.	-	.
O=C(Cn1cc(SCc2cccc(Cl)c2)c2ccccc21)N1CCOCC1	-	-	28.2µM	-	-	-
Cn1c(-c2ccc(Br)o2)nc2ccccc21	-	-56.4	.	-	-	?
OCCOCCN1CCN(C2=Nc3ccccc3Sc3ccccc32)CC1	-	-	-	-	-	-
COc1cccc(/C=N/Nc2nc3ccccc3n3cnnc23)c1	-	-	-	-	-	-
O=C1C=CC(=O)c2c(O)c(N3CCN(CCOCCO)CC3)c(Br)c(O)c21	.	-59.7	.	.	?	-
COc1ccc2nc(C)cc(N/N=C/c3cccc(OC)c3O)c2c1	-	-	.	.	-	-83.0
COc1ccc(NC(=S)Nc2ccc(N)c([N+](=O)[O-])c2)cc1	-	-52.7	-	-	-	-
Nc1c(C(=O)Nc2ccccc2)sc2nc(-c3cccnc3)ccc12	-	.	-	3.55µM	.	.
Nc1c(C(=O)Nc2nc3ccccc3s2)sc2nc(-c3cccs3)ccc12	-	-63.4	-	?	?	-
O=S(=O)(c1ccc(-n2cnnn2)cc1)N1CCN(c2cccc(Cl)c2)CC1	.	-	.	-	-	.
SMILES	B2AR arrestin	PI4K2A inh	p53 reactivation	Epigenetic reg	Pin1 inh	Giardia killer
Cc1cnc([N+](=O)[O-])n1CCOC(=O)NC(=O)c1ccc(C(F)(F)F)cc1	-	-	-	-	-	-90.8
COc1ccc(/C=N/Nc2cc(C)nc3ccc(Br)cc23)cc1	-	-	-	.	?	-
CCSc1ncc(Cl)c(C(=O)Nc2sc3c(c2C(=O)NC)CCCC3)n1	.	-	.	7.1µM	-	.
CC[C@H](C)[C@H](N)C(=O)O	.	-	.	.	.	.
Cc1cc2c(s1)c1cnn(Cc3cccc(Br)c3)c(=O)c1n2C	.	.	.	.	-	.
Cc1sc(-c2cc3c([nH]c2=O)CC(c2ccccc2)CC3=O)nc1-c1ccc(Cl)cc1 (stereo not drawn)	.	-	.	18µM	?	.
NC1[C@H]2CN(c3nc4c(cc3F)c(=O)c(C(=O)O)cn4-c3ccc(F)cc3F)C[C@@H]12 (stereo partly drawn)	.	-	.	.	.	.
Cc1ccc(-c2csc(NC(=O)c3ccc(C)o3)n2)cc1	-	-	-	-	-	-
N#Cc1ccc(NS(=O)(=O)c2ccc3c(c2)CCC(=O)N3)cc1	.	.	.	.	-	.
Cc1ccc(C2=NCCn3c2c2ccc(C(F)(F)F)cc2[n+]3[O-])cc1	-	-	-	.	-	-84.1
Cc1cc2c(s1)c1cnn(Cc3c(C)cc(F)cc3C)c(=O)c1n2C	.	.	.	.	-	.
CCCCCCCC/C=C/C(=O)O	.	-	.	.	.	.

Assay outcomes deposited in PubChem by National Center for Advancing Translational Sciences (NCATS).
